Experimental data reported in ChEMBL document CHEMBL4888484, “Replenishing the malaria drug discovery pipeline: Screening and hit evaluation of the MMV Hit Generation Library 1 (HGL1) against asexual blood stage Plasmodium falciparum ,using a nano luciferase reporter read-out” (2022).
Among all 4,800 compounds or so, about 410 (8.5%) showed an effect of 50% or more. Only a selection was taken, and strong results are over-represented in it overall.

Each compound was assayed on Plasmodium falciparum (assay: Confirmatory screen in NF54 pLDH assay, in single point, at 2uM, 72h). Details: timepoint 72 hour.
Format: functional, Erythrocyte

Structure (SMILES)	% Inhibition [%]
CCOCCC1(CN=C(N)N2CCCCC2)CCCC1	5
c1ccc(-c2ccccc2NCn2nnc3ccccc32)cc1	-9
O=C(c1ccc2ccccc2c1)N1CCC[C@H]1c1nc2ccccc2s1	11
Cc1cccc(NC(=O)c2cc(Cl)c[nH]2)n1	6
COc1ccc(C(O)CN2CCC(c3ccccc3)C2)cc1F (centres undefined)	9
Cc1cc(-c2nc(C3(c4ccncc4)CCC3)no2)ccn1	4
Cc1cc(C(=O)NCCCS(N)(=O)=O)c(Cl)cc1F	-7
COCc1cc(C(=O)N[C@H](c2ccccc2)C2CCOCC2)no1	8
Cc1noc(C)c1CNc1cc(S(=O)(=O)N2CCCCC2)ccc1Oc1ccccc1	14
O=C1c2cc3ccccc3n2C[C@](C(=O)NC2CCCCCCC2)(c2ccccc2)N1Cc1cccc(Cl)c1	-5
c1ccc(CCNc2nc(-c3ccccn3)cs2)cc1	31
CN([C@H]1CCc2nn(CC3CC3)c(=O)n2CC1)S(=O)(=O)c1ccccc1C(F)(F)F	1
CCN(CC)c1ccc(C(=O)C(F)(F)F)c(O)c1	0
COc1ccc(CC[C@H](C)NC(=O)NCCCN2CCCC2=O)cc1	11
CN1N=C(C(=O)NC2CCC3CCCCC3C2)CCC1=O (centres undefined)	-20
O=S(=O)(Nc1nncs1)c1cccs1	-10
CC(=O)N1CCCN(C(=O)c2ccccc2)CCNC(=O)[C@@H]2CCC[C@@H]21	9
COc1cccc(C(=O)Nc2noc(-c3cccc(OC)c3)c2-c2ccc(Cl)cc2)c1	-19
CC(C)NC(=O)N(C)Cc1ccc(F)cc1	8
O=C(CN1CCN(Cc2cccc(Cl)c2)C1=O)N1CCN(c2ccccc2)CC1	4
COc1cc(C)c2[nH]c3c(c(=O)c2c1)CN(CC(=O)Nc1ccc(C)c(F)c1)CC3	8
Cc1ccc(COc2cccc(CNC3CC3)c2)cc1	-1
COc1ccc(NC(=O)Cn2cnc3nc(N4CCOCC4)ncc3c2=O)cc1	15
COc1ccc(CCc2nc(NC(=O)c3[nH]nc4c3CCC4)n[nH]2)cc1	-15
CCc1ccc(CN2CCC[C@H](c3ncc[nH]3)C2)nc1	52

Structure (SMILES)	% Inhibition [%]
Cn1cc(-c2csc(NC(=O)c3ccc4[nH]cnc4c3)n2)cn1	7
Cc1sc2ncnc(N3CCCCC3)c2c1C(=O)NCc1cccc(Cl)c1	10
CC(C)N(C)S(=O)(=O)Nc1ccc(Br)cc1O	9
CO/N=C(\Nc1cc(C)ccc1C)c1nonc1N	16
CC(C)OC[C@@H](O)CN1CC(C2CCC2)C1	-19
COc1cccc(N2CCN(C(=O)c3cn4cc(-c5ccc(Cl)cc5)ccc4n3)CC2)c1	2
O=C1C[C@@H](C(=O)N2CCC3(CCCCC3)C2)CCN1	10
CC12CN(S(=O)(=O)c3ccc4c(c3)OCCO4)C3(C(=O)OCc4ccccc4)CC1CCC23C (centres undefined)	64
CC1CN(C)C(C)c2c1oc1ccc(N)cc21 (centres undefined)	-17
CCC(C(=O)Nc1ccc2c(c1)CN(CCc1ccc(OC)c(OC)c1)C(=O)C(C)O2)c1ccccc1 (centres undefined)	100
c1cc([C@@H]2CN(Cc3noc(C4CC4)n3)CCO2)cs1	7
Cc1ccccc1CC(=O)Nc1ccc(-c2nc3ncccc3o2)cc1	5
Cc1ccn(Cc2nc(N)nc(N(C)C)n2)c(=O)c1C#N	4
O=C(CN1CCOC2CCCCC21)N1CCOC2CCCCC21 (centres undefined)	-9
O=C(Cc1ccc(F)cc1)N[C@H](c1ccccc1)C1CC1	2
Cc1cc2nnc(-c3nc4ccccc4[nH]3)c(N)n2n1	-2
O=S(=O)(C1CC1)N1CC[C@H](CO)C1	0
CS(=O)(=O)Nc1nc2ccc(NC(=O)c3cc(-c4ccccc4)nc4ccccc34)cc2s1	3
Cc1cccc2sc(N3CCC[C@H](CNS(N)(=O)=O)C3)nc12	9
CNC(=NCC(C)(C)c1ccc(OC)cc1)NC	7
CCc1ccc(NC(=O)Cc2c(C)nc3nc(-c4ccccc4C)nn3c2C)cc1	3
CN(Cc1ccsc1)C(=O)c1cc2ccccc2[nH]1	17
CC1CCC(N(C)C(=O)c2cc(S(=O)(=O)N3CCCCC3)ccc2N2CCCC2)CC1 (centres undefined)	-10
Clc1cc(CNCCc2ccccc2)ccc1OCc1ccccc1	3
CC[C@H](O)CN1CCC(Nc2ncnc3cc(Cl)ccc23)CC1	75

Structure (SMILES)	% Inhibition [%]
CCOc1ccc(CNC(=O)c2sccc2NC(=O)c2cnccn2)cc1	-15
CC(=O)N1C(C(=O)O)Cc2c([nH]c3ccccc23)C1c1ccc2c(c1)OCO2 (centres undefined)	5
COC(=O)[C@@H]1[C@@H](NC(=O)C2CCCC2)CCN1C(C)=O	1
COc1ccccc1-n1c(=O)n(C2CCCC2)c(=O)c2c1ncn2Cc1ccccc1Cl	34
COc1ccccc1NC(=O)c1cnn2c3c(cnc12)CCCCC3	3
COc1ccc2c(c1)CN(Cc1ccccc1Cl)CC[C@H]1COC(=O)N21	-1
CCOC(=O)COc1cc(N)c(F)cc1Cl	-9
CCCn1ccnc1-c1cn(Cc2cc3ccccc3[nH]2)nn1	54
CC(=O)Nc1cccc(NC(=O)[C@H]2CC[C@H](Cn3c(O)nc4ccccc4c3=O)CC2)c1	5
COc1ccc2nc(O)c(C(=O)Nc3ccc4c(c3F)CCNC4)cc2c1	101
COc1nc(-c2cccc(C(=O)NCC3CCOCC3)c2)ncc1F	80
Cc1nn(-c2nc3ccccc3[nH]2)c2c1[C@@H](c1cccnc1)CC(=O)N2	79
Cc1cc(N)n(-c2nc(-c3ccccc3)cc(=O)[nH]2)n1	-1
CC[C@H]1C[C@@H]1CNC(=O)c1cccc(NC(=O)c2ccco2)c1	-2
O=C1c2[nH]nc(-c3cccs3)c2[C@@H](c2cccc(O)c2)N1c1nccs1	5
Cc1ncsc1C(=O)N1CCC2(CCCCC2)C1	-22
C[C@H]1CCC[C@@H](NCCc2ccccc2)CCC/C=C/c2cc(O)cc(O)c2C(=O)O1	72
O=C(CN1C(=O)COc2ccccc21)N1CCC[C@H](c2nc3ccccc3s2)C1	-13
CCN(CC)c1nc(-c2ccccc2)c(C#N)c(N)c1C#N	12
CCCC[C@H](CC)C(=O)Nc1c(C)cccc1CC	-8
Cc1c(C)c2ccc(NC(=O)c3cc4ccccc4o3)cc2[nH]c1=O	78
COC[C@H]1[C@H](NC(=O)c2ncc(F)cc2F)[C@H]2CCO[C@H]21	-17
O=C(NC1CCCC1)N1CCN(S(=O)(=O)c2cccc(F)c2)CC1	2
COc1ccc(-n2nc(C(=O)N3CCN(c4ncccn4)CC3)c(=O)cc2OC)cc1	-29
Cc1noc(C)c1NS(=O)(=O)c1ccc2c(c1)OCCCO2	0

Structure (SMILES)	% Inhibition [%]
CC(C)(c1ccc(F)cc1)C1(NC(=O)CCc2nccs2)CC1	-12
Cc1cccc(C)c1NC(=O)c1cc(-c2cccc3ccccc23)[nH]n1	11
CC(C)(C)c1nc(Cn2cnc3ncc(Br)cc32)no1	6
Cc1nsc2ncn(C[C@H](O)COCc3ccco3)c(=O)c12	8
O=C(c1ccccc1)n1c(=O)n(C(=O)c2ccccc2)c2ccccc21	7
COc1nc(NC[C@H]2CCCN2C(C)C)ncc1F	83
CC(C)[C@@H]1CC[C@H](C)C[C@H]1OC(=O)Cn1cc(-c2ccc(Cl)cc2)[n+]2c1CCC2	75
Cc1cccc([C@@H](NC(=O)Nc2ncco2)C(F)(F)F)c1	-15
CC[n+]1ccc(-c2ncc(-c3ccc(C(C)(C)C)cc3)o2)cc1	55
COC(=O)C1(NC(=O)c2scnc2C)CCCCC1	-5
O=C(Nc1ccsc1C(=O)NCc1cc(F)cc(F)c1)c1cnccn1	13
O=C(COC(F)F)N1CCc2ccncc21	-8
CN(Cc1ccc(F)cc1Cl)[C@H]1CCc2nnc(C3CCOCC3)n2CC1	-4
CC(=O)NCC(=O)N(Cc1ccco1)C1(C(=O)NC2CCCCC2)CCCCC1	8
CN1CCC[C@H](c2nnc3sc(-c4ccc(OCc5ccccc5)cc4)nn23)C1	8
CN(C)CC(O)COc1ccc(S(=O)(=O)c2ccc(OCC(O)CN(C)C)c(Cl)c2)cc1Cl (centres undefined)	61
COc1c[nH]c(C(=O)NC2CCN(Cc3ccccc3)CC2)cc1=O	1
Cc1noc(C2CCN(CC(=O)Nc3ccccc3C(=O)NCC(C)C)CC2)n1	1
CCc1ccc(CS(=O)(=O)NC(=O)c2cn3ccnc3s2)cc1	4
O=C(NCC(F)(F)F)Nc1ccc(CO)cc1	3
O=C(Nc1cccc(Cl)c1)Nc1cccc(-c2cnc3n2CCC3)c1	75
COc1ccc([C@H](C(=O)Nc2ccc(N(C)C)cc2)N(Cc2ccccc2)C(=O)Cc2ccccc2)cc1OC	-14
COc1ncnc2c1CN(C(=O)c1cc3c(s1)CC[C@H](C)C3)CC2	13
Cc1cc(F)ccc1-n1ccc(C(=O)N(C[C@H]2CCOC2)C2CC2)n1	-12
